Measurements as given in the antibiotic and cytotoxicity screens of Wong et al. (2023).
Among all 39,000 compounds or so, about 3,300 (8.5%) were called active. Many of the other results were omitted from the sample, so actives are more common in it than they were.

system: HepG2; test: cytotoxicity call (relative viability < 0.9); settings: 10 µM

Structure (SMILES)	cytotoxicity call
C[C@@H]1CN([C@@H](C)CO)C(=O)c2cc(NC(=O)Nc3ccc(C(F)(F)F)cc3)ccc2O[C@@H](C)CCCCO[C@@H]1CN(C)CC1CCCCC1	active
C[C@@H]1CN([C@@H](C)CO)C(=O)c2cc(NC(=O)Nc3ccccc3)ccc2O[C@@H](C)C/C=C\CO[C@H]1CN(C)S(=O)(=O)c1ccc(F)cc1	inactive
CC(C)NC(=O)N(C)C[C@@H]1Oc2ccc(NC(=O)c3ccncc3)cc2CC(=O)N([C@@H](C)CO)C[C@H]1C	inactive
C[C@@H]1CCCCO[C@H](CN(C)Cc2ccccc2)[C@@H](C)CN([C@H](C)CO)C(=O)c2cc(NC(=O)c3ccncc3)ccc2O1	inactive
C[C@@H]1CN([C@@H](C)CO)C(=O)c2cc(NC(=O)Nc3ccc(C(F)(F)F)cc3)ccc2O[C@@H](C)CCCCO[C@@H]1CN(C)C(=O)Nc1cccc2ccccc12	inactive
COc1ccc(S(=O)(=O)Nc2ccc3c(c2)CC(=O)N([C@@H](C)CO)C[C@@H](C)[C@@H](CN(C)Cc2ccc(Oc4ccccc4)cc2)O3)cc1	inactive
COc1cccc(NC(=O)N(C)C[C@@H]2Oc3ncc(C#Cc4ccncc4)cc3C(=O)N([C@@H](C)CO)C[C@@H]2C)c1	inactive
C[C@@H]1CN([C@H](C)CO)C(=O)c2cc(NC(=O)Nc3cccc4ccccc34)ccc2O[C@@H](C)CCCCO[C@@H]1CN(C)S(=O)(=O)c1cn(C)cn1	inactive
C[C@@H]1CN([C@@H](C)CO)C(=O)Cc2cc(NS(=O)(=O)c3ccccc3)ccc2O[C@H]1CN(C)Cc1ccc(Oc2ccccc2)cc1	inactive
C[C@H](CO)N1C[C@H](C)[C@@H](CN(C)Cc2ccccc2)Oc2ccc(NS(=O)(=O)c3cn(C)cn3)cc2C1=O	inactive
C/C1=C2/[N]([Co+][OH])[C@H]([C@H](CC(N)=O)[C@@]2(C)CCC(=O)NC[C@@H](C)OP(=O)(O)O[C@H]2[C@@H](O)[C@@H](n3cnc4cc(C)c(C)cc43)O[C@@H]2CO)[C@]2(C)N=C(/C(C)=C3N=C(/C=C4N=C1[C@@H](CCC(N)=O)C/4(C)C)[C@@H](CCC(N)=O)[C@]\3(C)CC(N)=O)[C@@H](CCC(N)=O)[C@]2(C)CC(N)=O	active
O=C(O)C[C@@H]1CC[C@@H]2[C@H](COC[C@H](O)CN2S(=O)(=O)c2ccc(F)cc2)O1	inactive
C[C@H]1CNC(=CC(=O)c2ccccc2)C(=O)N1	inactive
COCC(=O)N(C)C[C@H]1Oc2cc(C#CCC3CCCC3)ccc2S(=O)(=O)N([C@@H](C)CO)C[C@H]1C	inactive
Cc1noc(C)c1S(=O)(=O)Nc1ccc2c(c1)C(=O)N([C@H](C)CO)C[C@@H](C)[C@@H](CN(C)Cc1ccc(C(F)(F)F)cc1)OCCCC[C@H](C)O2	active
C[C@@H]1CN([C@H](C)CO)C(=O)c2cc(NC(=O)Nc3ccccc3)ccc2O[C@@H]1CN(C)S(=O)(=O)c1cn(C)cn1	inactive

Structure (SMILES)	cytotoxicity call
C[C@@H]1CN([C@@H](C)CO)C(=O)CCCn2nncc2CO[C@H]1CN(C)C(=O)Nc1ccc(C(F)(F)F)cc1	inactive
C[C@@H]1CN([C@H](C)CO)C(=O)c2cc(NC(=O)Nc3ccc(C(F)(F)F)cc3)ccc2O[C@@H](C)CCCCO[C@H]1CN(C)S(=O)(=O)c1cccs1	inactive
CC(C)CC(NC(=O)C(C)NC(=O)CNC(=O)C(NC=O)C(C)C)C(=O)NC(C)C(=O)NC(C(=O)NC(C(=O)NC(C(=O)NC(Cc1c[nH]c2ccccc12)C(=O)NC(CC(C)C)C(=O)NC(Cc1c[nH]c2ccccc12)C(=O)NC(CC(C)C)C(=O)NC(Cc1c[nH]c2ccccc12)C(=O)NC(CC(C)C)C(=O)NC(Cc1c[nH]c2ccccc12)C(=O)NCCO)C(C)C)C(C)C)C(C)C (centres undefined) [GRAMICIDIN (gramicidin A shown) ]	active
COc1ccc(CN(C)C[C@H]2Oc3ccc(NC(=O)Nc4ccc(C(F)(F)F)cc4)cc3C(=O)N([C@H](C)CO)C[C@@H]2C)cc1	inactive
c1ccc(-c2nc(-c3cccs3)[nH]c2-c2ccccc2)cc1	inactive
C[C@@H]1CN([C@@H](C)CO)C(=O)c2cc(NC(=O)Nc3ccc(C(F)(F)F)cc3)ccc2O[C@@H](C)CCCCO[C@@H]1CN(C)S(=O)(=O)c1ccccc1	inactive
CC(C)=Cc1ccc(C#N)c(=S)[nH]1	inactive
Cc1noc(C)c1S(=O)(=O)N(C)C[C@@H]1OCCCC[C@H](C)Oc2ccc(NC(=O)Nc3ccc(C(F)(F)F)cc3)cc2C(=O)N([C@H](C)CO)C[C@H]1C	inactive
COc1ccc(S(=O)(=O)N(C)C[C@@H]2Oc3c(NC(=O)Nc4cccc5ccccc45)cccc3C(=O)N([C@H](C)CO)C[C@H]2C)cc1	active
O=C(O)c1oc2ccccc2c1CSc1ccc(Cl)cc1	inactive
CN(C)CCCNC(=O)[C@H]1[C@H](CO)[C@H]2Cn3c(ccc(-c4cccc(C(=O)N(C)C)c4)c3=O)[C@@H]1N2	inactive
CO[C@H]1CCCNC1	inactive
C[C@@H]1CCCCO[C@H](CN(C)C(=O)Cc2ccccc2)[C@@H](C)CN([C@H](C)CO)C(=O)c2cc(NC(=O)Nc3ccc4c(c3)OCO4)ccc2O1	inactive
CO[C@@H]1CN(C)C(=O)c2cc(NC(=O)NC3CCCCC3)ccc2OC[C@@H](C)N(CCc2ccccc2)C[C@H]1C	active
O=C1N[C@@H]2[C@@H]1[C@H]1C=C[C@H]2C1	inactive
C[C@H]1CCCCO[C@@H](CN(C)C(=O)CCC(F)(F)F)[C@@H](C)CN([C@@H](C)CO)C(=O)c2cc(NS(=O)(=O)c3ccccc3)ccc2O1	inactive
